Measured values taken from PubChem BioAssay (EPA / NIEHS).
The source made the active and inactive calls. The calls were made as follows: active = hit-call score of the fitted dose curve at least 0.9, where 1 is the maximum; inactive = score below 0.9.

Assay: ATG_VDRE_CIS: Attagene CIS-FACTORIAL HepG2 Assay for human Vitamin D Receptor Element (VDRE) (AID 2282968)
Settings: HepG2 VDRE cis-reporter transcription, actives raise or lower the signal
Procedure: ATG_CIS is a cell-based, multiplexed-readout assay that uses HepG2, a human liver cell line, with measurements taken at 24 hours after chemical dosing in a 24-well plate.ATG_VDRE_CIS is one of 52 assay component(s) measured or calculated from the ATG_CIS assay. It is designed to make measurements of mRNA induction, a form of inducible reporter, as detected with fluorescence intensity signals by Reverse transcription polymerase chain reaction (RT-PCR) and Capillary electrophoresis technology.Data from the assay component ATG_VDRE_CIS was analyzed into 1 assay endpoint. This assay endpoint, ATG_VDRE_CIS, was analyzed with bidirectional fitting relative to DMSO as the negative control and baseline of activity. Using a type of inducible reporter, measures of mRNA for gain or loss-of-signal activity can be used to understand the reporter gene at the transcription factor-level as they relate to the gene VDR. Furthermore, this assay endpoint can be referred to as a primary readout, because this assay has produced multiple assay endpoints where this one serves a reporter gene function. To generalize the intended target to other relatable targets, this assay endpoint is annotated to the nuclear receptor intended target family, where the subfamily is non-steroidal.
Human liver HepG2 cells are transiently transfected with multiple reporter transcription units (MRTUs) in 6-well plates using FuGene 6 reagent (Roche; 3 ml FuGene/1 mg DNA). The MRTU constructs are regulated by a cis-regulating element (promoter). […] A major difference between the CIS and TRANS system is that in CIS activities of endogenous TFs are measured, whereas the TRANS assay evaluates changes in activities of exogenous, chimeric NR-Gal4 proteins. […] At the end of 24 hour incubation, total RNA was isolated using TriZol reagent (Invitrogen). The isolated RNA is then reverse-transcribed using oligo(dT) primer and Mo-MLV reverse transcriptase (Invitrogen) with DNAse I (Ambion) treatment for 30 min. The one-tenth of the produced cDNA was amplified by PCR using Taq DNA polymerase (Invitrogen) and two reporter sequence-specific primers. The PCR products were fluorescently labeled by primer extension with 6-arboxyfluorescein (6-FAM) 5'-labeled reporter sequence-specific primer (2 min at 95 C, 20 s at 68 C and 10 min at 72 C) and these products were digested with 5U of HpaI (New England Biolabs) for 2h at 37 C. The fragments were purified using Qiaquick PCR columns (Qiagen), analyzed on an ABI 3130xL genetic analyzer (Applied Biosystems) with peak positions identified by using a set of X-rhodamine (ROX)-labeled MapMarker1000 molecular weight standards (BioVentures). The raw capillary electrophoresis data was processed using Attagraph software (Attagene).

| Structure (SMILES) | outcome | AC50 |
| --- | --- | --- |
| Clc1cc(Cl)c(-c2c(Cl)c(Cl)cc(Cl)c2Cl)cc1Cl | inactive | – |
| ClC(c1ccccc1)(c1ccccc1)c1ccccc1 | – | 5.98 µM (active) |
| CC(C)CCCCCCc1ccc(OCCOCCO)cc1 | inactive | – |
| CCCCCCOC(=O)C(C)C | inactive | – |
| O=C1NC2NC(=O)NC2N1 (stereo not given) | inactive | – |
| C[Si](C)(C)O[Si](C)(C)C | inactive | – |
| CCCCOCC | inactive | – |
| CN(C)C(=O)Nc1ccc(Oc2ccc(Cl)cc2)cc1 | inactive | – |
| CSc1c(Cl)c(Cl)c(Cl)c(Cl)c1Cl | inactive | – |
| COC(=O)c1ccc(OC)cc1 | inactive | – |
| COC(=O)C=C(C)CCC=C(C)C | – | 10.5 µM (active) |
| CS(C)=O | inactive | – |
| FC(F)(F)COCC(F)(F)F | inactive | – |
| C[Si]1(C)O[Si](C)(C)O[Si](C)(C)O1 | inactive | – |
| CCOc1ccc(NC(=O)CC(C)=O)cc1 | inactive | – |
| CC(C)c1ccccc1O | inactive | – |
| COc1cc(C(C)C)ccc1C | inactive | – |
| C=CC(C)C#N (stereo not given) | inactive | – |
| CCCCCCCCCCCCS(=O)(=O)Cl | inactive | – |
| CCC(=O)O[C@@H]1C[C@H]2CC[C@]1(C)C2(C)C | inactive | – |

| Structure (SMILES) | outcome | AC50 |
| --- | --- | --- |
| COC(=O)Nc1ccc(Cl)c(Cl)c1 | – | 43.7 µM (active) |
| CCCCC(CC)COC(C)=O (stereo not given) | inactive | – |
| C1CCOC1 | inactive | – |
| CC(C)(CO)[C@@H](O)C(=O)NCCC(=O)O | inactive | – |
| Cc1cc(S(=O)(=O)O)ccc1N=Nc1c(O)ccc2ccccc12 | inactive | – |
| O=c1[nH]c(=O)c2cn[nH]c2[nH]1 | inactive | – |
| Cc1ccc(S(N)(=O)=O)cc1 | inactive | – |
| OCc1ccc(Cl)cc1Cl | inactive | – |
| CC(=O)CC(=O)Nc1ccccc1 | inactive | – |
| CC(C)CCOC(=O)c1ccccc1 | inactive | – |
| CN(c1nccc(=O)[nH]1)C1CCN(c2nc3ccccc3n2Cc2ccc(F)cc2)CC1 | – | 9.35 µM (active) |
| CC(C)NCC(O)COc1ccc(CC(N)=O)cc1 (stereo not given) | inactive | – |
| Nc1ccc2cc(S(=O)(=O)O)cc(O)c2c1N=Nc1ccccc1C(F)(F)F | inactive | – |
| CCCC(O)C(O)CO (stereo not given) | inactive | – |
| O=C1OC2(c3ccccc31)c1ccc(O)c(Br)c1Oc1c2ccc(O)c1Br | – | 27.3 µM (active) |
| CC1CC(O)CC(C)(C)C1 (stereo not given) | inactive | – |
| CCNCCO | inactive | – |
| CCOC(=O)CC(C)O (stereo not given) | inactive | – |
| Cc1ccc(-c2ccccc2)cc1 | inactive | – |
| COC(=O)c1cccnc1 | inactive | – |
